Drawing on the supplement of paper PMC6555819, this text covers PBM binding z-score for 7 sequences.

Holding throughout (assay): PBM binding z-score (relative to random genomic background probes); higher = stronger binding; sequences stand for … in GC…GCGATTGACAGCGTAGAATGAAGG
Assay [1] concerns FXR:RXRa (NR concentration 270 nM, RXRa partner concentration 90 nM). The method in brief: (§1)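 Binding z-scores take random background probes as their reference. They come from custom Agilent 4×180K protein-binding microarrays incubated 1 h with ligand-free nuclear receptor dimers, with antibodies against each partner (one per run) detecting binding. Scanned fluorescence was regression-normalized.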

The test system of assay [2] is LXRa:RXRa (NR concentration 270 nM, RXRa partner concentration 90 nM). The method, boiled down:
as §1

For assay [3], the system named is LXRa homodimer (NR concentration 270 nM). The method, boiled down: as §1
Assay [4] relates to LXRb:RXRa (NR concentration 270 nM, RXRa partner concentration 90 nM). The method, boiled down:
as §1

In assay [5] the test system is LXRb homodimer (NR concentration 270 nM). The method in brief: as §1
Assay [6] has as its system PPARa:RXRa (NR concentration 270 nM, RXRa partner concentration 90 nM). The method, boiled down:
as §1

Assay [7] relates to PPARg:RXRa (NR concentration 180 nM, RXRa partner concentration 90 nM). The method, boiled down: as §1
The test system of assay [8] is PPARg:RXRa 270nM:90nM, anti-RXR (NR concentration 270 nM, RXRa partner concentration 90 nM). The method in brief: as §1
Assay [9] relates to PPARg:RXRa 30nM:10nM, anti-RXR (NR concentration 30 nM, RXRa partner concentration 10 nM). The method in brief: as §1
Assay [10] has as its system PPARg:RXRa 90nM:30nM, anti-RXR (NR concentration 90 nM, RXRa partner concentration 30 nM). The method in brief: as §1
The subject of assay [11] is PPARg:RXRa DBDmut IVT, anti-RXR (DBD mutation: RXRa K156A/R161A, NR concentration 270 nM, RXRa partner concentration 90 nM). The method, boiled down:
as §1

Assay [12] concerns PPARg:RXRa IVT, anti-PPARg (NR concentration 270 nM, RXRa partner concentration 90 nM). The method in brief: as §1
Assay [13] concerns PPARg DBDmut:RXRa IVT, anti-PPARg (DBD mutation: PPARg1 K132A/R137A, NR concentration 270 nM, RXRa partner concentration 90 nM). The method in brief:
as §1

Assay [14] deals with PPARg DBDmut IVT, anti-PPARg (DBD mutation: PPARg1 K132A/R137A, NR concentration 270 nM). The method, boiled down:
as §1

The test system of assay [15] is PPARg homodimer (NR concentration 180 nM). The method in brief: as §1
Assay [16] concerns PXR:RXRa (NR concentration 270 nM, RXRa partner concentration 90 nM). The method in brief: as §1
Assay [17] concerns PXR homodimer (NR concentration 270 nM). The method in brief:
as §1

The test system of assay [18] is RARa:RXR (NR concentration 270 nM, RXRa partner concentration 90 nM). The method in brief: as §1
The subject of assay [19] is RARa homodimer (NR concentration 270 nM). The method in brief: as §1
The subject of assay [20] is RARb:RXRa (NR concentration 270 nM, RXRa partner concentration 90 nM). The method in brief:
as §1

Consider ACTATTTGTTGAGACGAGGGCAACCGATAGGTTG, for which the PBM binding z-score in assay [1] was 0.374; in assay [2], 0.535; in assay [3] it was 0.28; in [4], 0.453; in assay [5], 0.762; in [6], 0.255. Also, the PBM binding z-score in assay [7] was found to be 0.623; in assay [8], 0.216; in assay [9], 0.23; in [10] it was 0.0132; in [11], 0.443; in assay [12], 0.881. For the same sequence, the PBM binding z-score in [13] turned out to be 1.52; in assay [14], 1.09; in assay [15], 0.629; in assay [16], 0.581; in assay [17] it was 0.979; in assay [18], 0.391. Moreover, the PBM binding z-score in assay [19] worked out at 0.779; in [20] it was 1.07.

As to ATCTCTAGGTAACAAGTTCAGTGGAAGAGAGGAC, the PBM binding z-score in assay [1] was found to be 0.589; in [2] it was 0.744; in assay [3], 0.58; in assay [4], 0.666; in [5], 0.823; in [6] it was 1.47. Moreover, the PBM binding z-score was 1.7 in [7]; 1.79 in [8]; 0.967 in assay [9]; 1.71 in assay [10]; 3.2 in assay [11]; 3.02 in assay [12]. For the same sequence, the PBM binding z-score in assay [13] is 0.956; in assay [14], 1.34; in assay [15] it was 1.43; in assay [16], 1.66; in [17], 1.48; in assay [18] it was 1.15. In addition, the PBM binding z-score in [19] was determined as 1.39; in [20], 1.8.

With CGTCCAAGGTCAGAGAGGTCAGTCAATGCCGAGT, the PBM binding z-score in [1] worked out at 6.08; in assay [2], 5.49; in assay [3], 3.45; in assay [4], 4.65; in [5] it was 0.441; in assay [6], 4.81. Moreover, the PBM binding z-score in [7] turned out to be 3.37; in [8], 4.63; in [9], 1.03; in assay [10], 2.63; in assay [11] it was 2.82; in assay [12] it was 3.35. The PBM binding z-score in assay [13] was -0.282; in [14], -0.369; in [15], 4.06; in [16], 6.13; in assay [17] it was 12.6; in [18], 5.82. The PBM binding z-score in [19] is 1.78; in [20], 5.12.

Regarding ACCTCTAGGTAAGACTCAGTTCAGTGAAGAACGC, the PBM binding z-score in assay [1] is -0.0705; in assay [2], -0.143; in assay [3] it was -0.072; in assay [4], -0.301; in [5] it was 0.0183; in [6], -0.0817. Also, the PBM binding z-score in [7] was 0.0418; in assay [8], 0.031; in assay [9], -0.00405; in [10], -0.257; in assay [11], 1.32; in [12], 0.243. The PBM binding z-score in assay [13] is -0.124; in [14], -0.421; in assay [15], 0.121; in assay [16] it was 0.405; in [17], 0.515; in [18], 0.112. Also, the PBM binding z-score was -0.37 in [19] and -0.0918 in assay [20].

In the case of TCATATAGGCAAAAGGTGAAAGTCGGTGTGGTAA, the PBM binding z-score in assay [1] was 1.44; in [2] it was 1.54; in assay [3], -0.253; in assay [4], 1.6; in assay [5], -0.167; in assay [6] it was 4.76. For the same sequence, the PBM binding z-score in [7] came to 7.39; in [8], 6.76; in assay [9], 6.88; in [10], 8.15; in assay [11], 3.66; in assay [12], 3.79. Also, the PBM binding z-score is 0.358 in [13]; -0.517 in [14]; 1.39 in assay [15]; 1.27 in assay [16]; 0.0545 in [17]; 1.81 in assay [18]. In addition, the PBM binding z-score in assay [19] was found to be 0.897; in [20], 1.81.

As to TTTACAGGGTCAAAGGCCAGAGTACGAATGTCGA, the PBM binding z-score in assay [1] was found to be 6.76; in [2] it was 5.85; in assay [3] it was 2.22; in assay [4], 4.87; in [5], 1.18; in assay [6] it was 6.03. For the same sequence, the PBM binding z-score in assay [7] amounted to 8.6; in assay [8], 7.65; in [9], 6.04; in [10], 7.79; in assay [11] it was 3.26; in assay [12] it was 5.18. In addition, the PBM binding z-score came to 1.93 in [13]; 1.36 in assay [14]; 1.8 in assay [15]; 4.41 in assay [16]; 0.247 in [17]; 6 in assay [18]. For the same sequence, the results for the PBM binding z-score in assay [19] and in assay [20] were 1.16 and 4.52, respectively.

For CCGACTGGGGCAGCAAGGTTACCATACCATCCGG, the PBM binding z-score in [1] is -0.0165; in assay [2], -0.101; in assay [3], -0.322; in assay [4], -0.094; in assay [5] it was -0.744; in assay [6], 0.883. Besides, the PBM binding z-score was 0.917 in [7]; 0.659 in assay [8]; -0.509 in assay [9]; 0.147 in assay [10]; 1.54 in [11]; 2.54 in [12]. Moreover, the PBM binding z-score in assay [13] is -0.529; in assay [14], -1.62; in [15], 0.27; in assay [16] it was 0.264; in assay [17], -0.339; in assay [18] it was 0.662. For the same sequence, the values for the PBM binding z-score in assay [19] and in assay [20] were -0.434 and 1.39, respectively.
